# Data as given in article PMC4336329 (PLoS ONE, 2015).
# The campaign covered roughly 310,000 compounds. About 14,000 (4.5%) showed an effect of 50% or more. Effects have a minus sign here. What follows is part of a selection rich in strong results, with near analogues and random picks from the rest.
# Target: human ether-à-go-go-related gene (hERG) potassium channel (human, UniProt Q12809)
# Assay: primary screen, population patch clamp on CHO cells stably expressing hERG; higher = less effect of the substance
# 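Further: peak tail current of the secondary pulse compared with the same well before compound.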
# human ether-à-go-go-related gene (hERG) potassium channel, sequence (Q12809 whole entry, looked up): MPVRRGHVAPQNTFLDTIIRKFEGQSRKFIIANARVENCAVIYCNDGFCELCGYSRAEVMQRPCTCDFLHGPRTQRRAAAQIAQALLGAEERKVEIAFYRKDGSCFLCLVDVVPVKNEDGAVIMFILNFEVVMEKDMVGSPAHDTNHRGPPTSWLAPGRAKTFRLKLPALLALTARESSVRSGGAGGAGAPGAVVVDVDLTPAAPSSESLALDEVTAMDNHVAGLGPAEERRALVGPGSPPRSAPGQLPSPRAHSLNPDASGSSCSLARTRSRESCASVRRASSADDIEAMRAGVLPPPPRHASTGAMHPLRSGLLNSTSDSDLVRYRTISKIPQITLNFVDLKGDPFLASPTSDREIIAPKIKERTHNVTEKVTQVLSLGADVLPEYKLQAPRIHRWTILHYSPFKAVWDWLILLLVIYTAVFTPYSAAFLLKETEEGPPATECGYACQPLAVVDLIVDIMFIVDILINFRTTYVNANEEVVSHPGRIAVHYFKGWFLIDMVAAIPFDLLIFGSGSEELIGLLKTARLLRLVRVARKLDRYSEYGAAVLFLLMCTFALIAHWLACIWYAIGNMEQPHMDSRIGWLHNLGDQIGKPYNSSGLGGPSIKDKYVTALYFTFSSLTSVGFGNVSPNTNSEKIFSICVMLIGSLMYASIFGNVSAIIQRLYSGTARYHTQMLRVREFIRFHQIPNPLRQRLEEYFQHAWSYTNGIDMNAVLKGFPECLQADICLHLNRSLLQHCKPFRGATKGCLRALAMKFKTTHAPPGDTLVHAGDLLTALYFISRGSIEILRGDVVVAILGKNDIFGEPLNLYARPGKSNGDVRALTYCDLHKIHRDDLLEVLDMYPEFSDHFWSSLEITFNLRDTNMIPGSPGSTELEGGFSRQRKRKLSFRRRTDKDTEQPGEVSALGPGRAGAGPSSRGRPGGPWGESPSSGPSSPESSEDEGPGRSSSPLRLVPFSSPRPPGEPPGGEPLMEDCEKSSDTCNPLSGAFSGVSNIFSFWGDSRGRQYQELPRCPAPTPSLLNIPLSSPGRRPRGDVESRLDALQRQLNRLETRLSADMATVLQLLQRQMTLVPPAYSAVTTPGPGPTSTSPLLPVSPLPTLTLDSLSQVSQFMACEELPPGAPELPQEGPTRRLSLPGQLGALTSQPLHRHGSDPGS
row,SMILES,"hERG current change (%, negative = inhibition) at 10uM [%]"
1,CCc1ccc(NC(=O)C[n+]2cc(-c3ccc(C)cc3)n3c2CCC3)cc1.[Cl-],-63.1
2,O=C(C1CC(=O)N(c2ccc(F)cc2)C1)N1CCN(c2ccc(F)cc2)CC1 (centres unmarked),-73.1
3,O=C1CCN(Cc2ccccc2)CCN1[C@H](CSc1ccccc1)c1ccccc1,-44.7
4,COc1ccc(CNC(=O)Cn2cc([N+](=O)[O-])cn2)cc1,16.1
5,CNC(=O)c1csc(-c2ccc(Cl)cc2)n1,-4.29
6,COc1ccc(OC)c(S(=O)(=O)N2CCN(CC(O)COc3ccc(C#N)cc3)CC2)c1 (centres unmarked),-66.2
7,COc1ccc(NC(=S)N2CCCC(c3nc4ccc(C)cc4[nH]3)C2)cc1 (centres unmarked),-10.5
8,OCCc1ccc(O)c(-n2nc3ccccc3n2)c1,-17.1
9,COc1ccccc1N1CCN(C(=O)c2cccc3c(=O)c(C)c(-c4ccccc4)oc23)CC1,-31.2
10,Cc1ccccc1NC(=O)NCc1ccc2c(c1)OCO2,11.6
11,CN1CCN(C(=O)C23CCC(C)(C(=O)C2Br)C3(C)C)CC1 (centres unmarked),1.95
12,Cc1ccc(S(=O)(=O)C2(C(=O)N3CCCCC3C)CC2)cc1 (centres unmarked),1.58
13,COc1ccc(-c2cc(=O)oc3cc(OC(C)C(=O)NCc4ccccn4)ccc23)cc1 (centres unmarked),-54.8
14,CN1CCN(/N=C/c2nc(-c3ccccc3)n3ccccc23)CC1,-19.9
15,CCCc1nnc(SCC(=O)N2CCCC2)n1Cc1ccco1,1.2
16,O=C(O)C(=O)O.OCCN1CCN(CC(O)COC(c2ccc(F)cc2)c2ccc(F)cc2)CC1 (centres unmarked),-61.9
17,Oc1ccc(-c2sc(Nc3ccccc3)n[n+]2-c2ccc(F)cc2)cc1.[Cl-],-1.63
18,CC1(C)C(N(O)C(=O)Nc2ccc(Cl)cc2)N(c2ccc(Cl)cc2)C(=O)N1CC(=O)NN (centres unmarked),-14.6
19,CCc1nc(-c2ccccc2)cc(=O)[nH]1,-6.29
20,CCCCN1C(=O)/C(=C/c2ccc(N3CCCCCC3)cc2)C(=O)NC1=S,-22.9

row,SMILES,"hERG current change (%, negative = inhibition) at 10uM [%]"
1,CN(Cc1c(F)cccc1Cl)C(=O)c1cccc(S(=O)(=O)NCc2ccccc2)c1,-28
2,CC(CCc1ccccc1)NC(=O)Cc1ccc(Br)cc1 (centres unmarked),8.87
3,O=C(OCC(=O)N1CCCCCC1)c1ccc([N+](=O)[O-])cc1Cl,8.47
4,OCCOCCn1c(C(CO)Nc2nc(-c3ccc(F)cc3)cs2)nc2ccccc21 (centres unmarked),-29.4
5,COc1ccc(C)cc1S(=O)(=O)NCC(c1cccnc1)N1CCc2ccccc2C1 (centres unmarked),-25.3
6,C=CCc1ccc(OCCCCCN2CCOCC2)c(OC)c1.O=C(O)C(=O)O,-18.1
7,Cc1ccccc1NS(=O)(=O)c1ccc(C(=O)NCCCN2CCOCC2)cc1,9.08
8,O=C(CCN1CCCCO1)N1CCCC(Nc2ccc(F)cc2)C1 (centres unmarked),12.7
9,CCn1c2ccc(F)cc2c2nnc(NN)nc21,-9.93
10,O=S(=O)(Nc1ccc2c(c1)nc1n2CCN(Cc2ccccc2)C1)c1ccccc1,-40.1
11,COc1cc(OC)c(OC)cc1CN1CCN(C(=O)COc2ccc3ccccc3c2)CC1.O=C(O)C(=O)O,-36.4
12,CCCCN(C)C(=O)C1CCN(Cc2cccnc2)CC1,9.71
13,Cn1c(N2CCN(S(=O)(=O)c3ccc(Cl)cc3)CC2)nc2ccccc21,-34
14,O=C(NC1CCCCC1)c1ccccc1NC(=O)C1CC(=O)N(c2ccc(Cl)cc2)C1 (centres unmarked),2.36
15,C=C1C[C@@]23CCC4[C@@](C)(CCC[C@@]4(C)C(=O)OC)C2CC[C@]1(OC(C)=O)C3 (some centres unmarked),10.8
16,COc1ccc(S(=O)(=O)Nc2ccccc2C(=O)Nc2nc(-c3ccc(F)cc3)cs2)cc1OC,-51.7
17,COc1ccccc1/C=C/CN1CCCC(CCC(=O)NCc2ccc(F)c(F)c2)C1 (centres unmarked),-70
18,COc1cccc(CC(=O)Nc2cc(S(=O)(=O)N3CCCCC3)ccc2C)c1,-15.9
19,CC1(C)NC(=O)N(CC(=O)NNC(=O)c2ccccc2F)C1=O,3.42
20,COc1ccc(C(=O)Nc2ccccc2N2CCOCC2)cc1S(=O)(=O)N1CCCC1,-24.5

row,SMILES,"hERG current change (%, negative = inhibition) at 10uM [%]"
1,Cc1nc2ccccc2n1CCc1nc2c3ccccc3nc(SCC(=O)NCc3ccco3)n2n1,-60
2,CC(=O)NCc1ccc(C(=O)CCl)s1,-7.15
3,Cc1ccc(-n2nc3c(=O)n(CCCC(=O)NCCN4CCN(C)CC4)nc(C)c3c2C)cc1,16.8
4,CCN1CCN(Cc2cc(=O)oc3ccc(C)cc23)CC1,-3.04
5,Cn1nc(C(=O)N2CCCCC2)c2c1-c1ccccc1S(=O)(=O)C2,14.7
6,Cc1ccc(S(=O)(=O)Nc2cccc(C(=O)NCC(C)(C)N3CCOCC3)c2)cc1F,-50.3
7,COc1ccc(S(=O)(=O)N2CCOCC2)cc1NC(=O)c1sccc1C,-3.22
8,COc1ccc(OC)c(S(=O)(=O)N2CCC(C(=O)NCc3ccccc3)CC2)c1,-9.9
9,COc1cc(O)c(C(CC(=O)N2CCOCC2)c2ccc3c(c2)OCO3)c(OC)c1 (centres unmarked),7.98
10,CCOc1c(C)cnc2c1c(=O)n(Cc1cccc(Cl)c1)c(=O)n2C,-36.1
11,Cc1ccc(-c2c[n+](CC(=O)Nc3ccccc3)c3n2CCC3)cc1.[Cl-],-27.8
12,CCCOc1ccc(N2C(=O)CC(N(CCc3ccc(OC)cc3)C(=O)c3ccccc3)C2=O)cc1 (centres unmarked),-10.6
13,COc1cc(CN2CCCCCC2)cc(OC)c1OC.O=C(O)C(=O)O,13.8
14,COc1cccc(NC(=O)COc2c(F)c(F)c(C(F)(F)F)c(F)c2F)c1,8.02
15,O=C(NCc1ccc2c(c1)OCO2)c1ccc(CN2CCc3ccccc3C2)cc1,-52.5
16,Cc1ccc(N2C(=O)CC(N3CCc4ccccc43)C2=O)cc1Cl (centres unmarked),15.6
17,O=C(Nc1ccc2c(c1)CCC2)c1ccccc1Br,-12.9
18,NC(=O)c1cc[n+](CC2=C(C(=O)[O-])N3C(=O)[C@@H](NC(=O)C(c4ccccc4)S(=O)(=O)[O-])[C@H]3SC2)cc1.[Na+] (some centres unmarked),20.3
19,CCOC(=O)c1cc(S(=O)(=O)N2CCc3ccccc32)cn1C,-0.504
